Compound activity as filed in PubChem.
Menin-MLL FL inh – qHTS Assay for Inhibitors Targeting the Menin-MLL Interaction in MLL Related Leukemias: Competition With Fluorescein Labeled MLL-derived Peptide | Fluorescence polarization, fluorescein-MLL peptide displacement from menin | 290,000 tested, under 10 active | AID 1766, 2009 | FP activity change, % at 61.4 µM; active means well fitted curve in the direction sought with a large enough effect in the polarisation, not every such curve was filed as active; inconclusive means small, poorly fitted or top-dose-only effect, or effect the other way, or a change in a side signal; inactive means no such curve, though single readings can be large or run the other way; the % refers to the polarisation; further: % of control where 0% means no effect
CXXC DNA block – qHTS Fluorescence Polarization Assay for Inhibitors of MLL CXXC domain - DNA interaction | MLL-CXXC / FITC-HOXA9 DNA fluorescence polarization | Potency, µM (doses to about 115 µM), for the others: at the top dose activity change, negative = inhibition, most hits filed as inhibitors | 0.037% of 290,000 active | AID 2662, 2010; active means well fitted inhibition curve with a large enough effect in the polarisation, with a control signal flat, not every such curve was filed as active; inconclusive means small, poorly fitted or top-dose-only effect, or effect the other way, or a change in a side signal; inactive means no such curve, though single readings can be large or run the other way; the % refers to the polarisation; further: potency means the concentration at half of the fitted maximal effect
Target sequence (Q03164 whole entry, looked up, the tested form may be a part): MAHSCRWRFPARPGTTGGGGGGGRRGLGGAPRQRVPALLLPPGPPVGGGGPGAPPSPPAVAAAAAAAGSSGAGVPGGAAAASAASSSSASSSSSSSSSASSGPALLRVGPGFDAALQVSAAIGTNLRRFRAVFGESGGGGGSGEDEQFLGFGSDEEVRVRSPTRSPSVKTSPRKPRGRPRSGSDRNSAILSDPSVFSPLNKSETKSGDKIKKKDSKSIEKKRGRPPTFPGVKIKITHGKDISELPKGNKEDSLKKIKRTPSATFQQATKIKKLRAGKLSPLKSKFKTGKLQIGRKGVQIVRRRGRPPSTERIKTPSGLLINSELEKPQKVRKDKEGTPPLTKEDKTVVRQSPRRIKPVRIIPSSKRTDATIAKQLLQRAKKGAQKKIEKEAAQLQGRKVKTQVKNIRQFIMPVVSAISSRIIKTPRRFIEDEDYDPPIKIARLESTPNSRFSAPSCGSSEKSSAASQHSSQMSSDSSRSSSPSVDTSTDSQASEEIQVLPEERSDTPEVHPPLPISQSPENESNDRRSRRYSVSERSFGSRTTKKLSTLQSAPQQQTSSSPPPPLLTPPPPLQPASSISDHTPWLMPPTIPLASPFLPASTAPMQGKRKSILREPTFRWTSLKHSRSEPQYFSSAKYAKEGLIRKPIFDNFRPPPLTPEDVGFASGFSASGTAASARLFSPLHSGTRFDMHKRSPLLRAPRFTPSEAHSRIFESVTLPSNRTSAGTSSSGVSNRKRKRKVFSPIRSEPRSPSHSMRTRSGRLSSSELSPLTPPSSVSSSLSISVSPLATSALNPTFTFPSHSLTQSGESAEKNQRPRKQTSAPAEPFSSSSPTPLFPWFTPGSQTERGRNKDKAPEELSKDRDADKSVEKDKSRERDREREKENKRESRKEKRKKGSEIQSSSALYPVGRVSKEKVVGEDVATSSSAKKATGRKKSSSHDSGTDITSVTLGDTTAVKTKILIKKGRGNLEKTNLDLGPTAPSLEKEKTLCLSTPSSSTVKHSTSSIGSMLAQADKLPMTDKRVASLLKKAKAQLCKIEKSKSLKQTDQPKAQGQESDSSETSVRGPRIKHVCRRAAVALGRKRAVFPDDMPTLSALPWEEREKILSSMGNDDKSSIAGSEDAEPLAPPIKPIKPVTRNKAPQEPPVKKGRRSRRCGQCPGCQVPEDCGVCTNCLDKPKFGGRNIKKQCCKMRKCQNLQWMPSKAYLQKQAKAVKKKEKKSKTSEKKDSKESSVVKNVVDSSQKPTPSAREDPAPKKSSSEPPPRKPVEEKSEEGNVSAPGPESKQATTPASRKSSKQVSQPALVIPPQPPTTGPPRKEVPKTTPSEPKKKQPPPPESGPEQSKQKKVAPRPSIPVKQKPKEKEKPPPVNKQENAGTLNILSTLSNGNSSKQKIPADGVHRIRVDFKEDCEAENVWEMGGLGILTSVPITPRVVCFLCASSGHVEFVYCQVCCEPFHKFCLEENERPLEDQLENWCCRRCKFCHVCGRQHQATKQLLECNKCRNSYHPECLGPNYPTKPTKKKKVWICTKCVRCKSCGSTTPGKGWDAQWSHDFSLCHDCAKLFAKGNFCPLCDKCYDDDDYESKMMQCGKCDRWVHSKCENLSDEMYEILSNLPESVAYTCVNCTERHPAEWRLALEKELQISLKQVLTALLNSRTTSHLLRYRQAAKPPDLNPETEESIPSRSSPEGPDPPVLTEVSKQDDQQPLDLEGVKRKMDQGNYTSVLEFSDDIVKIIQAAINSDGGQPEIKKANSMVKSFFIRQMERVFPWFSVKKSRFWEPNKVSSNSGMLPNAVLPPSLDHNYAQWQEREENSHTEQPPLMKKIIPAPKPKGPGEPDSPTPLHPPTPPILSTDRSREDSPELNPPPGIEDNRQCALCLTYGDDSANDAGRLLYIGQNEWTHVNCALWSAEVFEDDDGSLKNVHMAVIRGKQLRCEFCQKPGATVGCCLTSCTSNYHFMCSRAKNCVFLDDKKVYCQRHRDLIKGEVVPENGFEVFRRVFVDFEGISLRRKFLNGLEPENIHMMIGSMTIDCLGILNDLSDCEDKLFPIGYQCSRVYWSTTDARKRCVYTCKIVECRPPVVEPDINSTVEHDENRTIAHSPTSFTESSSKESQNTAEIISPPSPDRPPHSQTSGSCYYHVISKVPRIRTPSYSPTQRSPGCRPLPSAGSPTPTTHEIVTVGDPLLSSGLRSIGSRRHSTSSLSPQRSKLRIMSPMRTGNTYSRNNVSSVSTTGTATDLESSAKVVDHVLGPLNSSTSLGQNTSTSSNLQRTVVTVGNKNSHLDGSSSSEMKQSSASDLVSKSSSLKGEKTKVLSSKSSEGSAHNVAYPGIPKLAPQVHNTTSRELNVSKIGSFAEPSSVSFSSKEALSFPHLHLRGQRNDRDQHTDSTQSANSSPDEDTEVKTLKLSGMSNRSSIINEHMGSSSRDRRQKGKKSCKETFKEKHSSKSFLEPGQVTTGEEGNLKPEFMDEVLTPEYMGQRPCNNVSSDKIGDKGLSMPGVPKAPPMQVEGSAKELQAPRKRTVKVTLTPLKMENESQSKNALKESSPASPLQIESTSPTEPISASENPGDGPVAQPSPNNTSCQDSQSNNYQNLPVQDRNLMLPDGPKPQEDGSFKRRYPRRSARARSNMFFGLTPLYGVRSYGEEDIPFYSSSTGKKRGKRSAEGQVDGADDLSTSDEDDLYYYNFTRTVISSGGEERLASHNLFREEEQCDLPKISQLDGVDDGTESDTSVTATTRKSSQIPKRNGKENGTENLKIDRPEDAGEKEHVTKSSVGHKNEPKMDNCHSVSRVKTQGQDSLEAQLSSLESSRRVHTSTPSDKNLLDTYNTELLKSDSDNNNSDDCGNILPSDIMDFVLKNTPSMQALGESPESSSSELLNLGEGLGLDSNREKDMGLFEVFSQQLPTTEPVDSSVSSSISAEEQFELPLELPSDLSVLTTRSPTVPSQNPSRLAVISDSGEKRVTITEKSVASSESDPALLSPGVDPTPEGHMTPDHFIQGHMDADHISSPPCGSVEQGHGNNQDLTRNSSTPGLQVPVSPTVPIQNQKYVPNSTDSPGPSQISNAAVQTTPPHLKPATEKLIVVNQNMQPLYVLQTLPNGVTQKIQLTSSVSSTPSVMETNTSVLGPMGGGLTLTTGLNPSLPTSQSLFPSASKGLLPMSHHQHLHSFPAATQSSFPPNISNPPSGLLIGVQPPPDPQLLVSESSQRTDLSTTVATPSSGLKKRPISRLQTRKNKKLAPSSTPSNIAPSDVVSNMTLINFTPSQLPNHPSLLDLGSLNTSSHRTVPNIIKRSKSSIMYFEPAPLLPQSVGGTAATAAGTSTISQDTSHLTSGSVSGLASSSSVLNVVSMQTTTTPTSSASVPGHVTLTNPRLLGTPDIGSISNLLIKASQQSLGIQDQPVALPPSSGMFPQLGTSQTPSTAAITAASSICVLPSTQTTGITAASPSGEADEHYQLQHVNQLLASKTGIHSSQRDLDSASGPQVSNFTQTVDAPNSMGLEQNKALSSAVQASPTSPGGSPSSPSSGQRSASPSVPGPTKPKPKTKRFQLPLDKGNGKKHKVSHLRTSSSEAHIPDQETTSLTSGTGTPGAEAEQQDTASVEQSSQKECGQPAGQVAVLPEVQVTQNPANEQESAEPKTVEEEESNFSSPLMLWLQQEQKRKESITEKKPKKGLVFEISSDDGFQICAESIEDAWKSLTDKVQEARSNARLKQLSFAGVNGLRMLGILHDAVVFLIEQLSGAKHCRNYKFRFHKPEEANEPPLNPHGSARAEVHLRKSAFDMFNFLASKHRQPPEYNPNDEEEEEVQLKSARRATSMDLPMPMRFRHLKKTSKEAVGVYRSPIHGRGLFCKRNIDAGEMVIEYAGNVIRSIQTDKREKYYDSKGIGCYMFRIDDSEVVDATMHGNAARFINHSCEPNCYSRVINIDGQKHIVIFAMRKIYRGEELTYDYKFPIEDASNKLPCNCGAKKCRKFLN
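Steps: dispense CXXC domain solution (7 uM) → pin compounds or unlabeled HOX-A9 DNA control → 5 min ambient → add FLSN-HOX-A9 solution (50 nM) → spin → 30 min ambient → fluorescence polarization. Tris pH 7.5/NaCl/DTT/BSA buffer.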
Menin-MLL TR inh – qHTS Assay for Inhibitors Targeting the Menin-MLL Interaction in MLL Related Leukemias: Competition With Texas Red Labeled MLL-derived Mutant Peptide; O00255; 0.23% of 270,000 active; Menin + Texas Red MLL mutant peptide, fluorescence polarization; Potency, µM (top dose mostly 61.6 µM), for the others: top-dose FP activity change, negative = inhibition, hits mostly inhibitors; active means well fitted inhibition curve with a large enough effect in the polarisation, with a control signal flat, not every such curve was filed as active; inconclusive means small, poorly fitted or top-dose-only effect, or effect the other way, or a change in a side signal; inactive means no such curve, though single readings can be large or run the other way; the % refers to the polarisation; further: potency means the concentration at half of the fitted maximal effect; % of control where 0% means no effect
p53 reactivator – qHTS assay for re-activators of p53 using a Luc reporter | H1299 p53-A138V BP100-luciferase reporter, luminescence, 24 h | Potency, µM (titrated, usually from 92.2 µM), for inactives: top-dose activity change, positive = activation, actives largely listed as activators | 0.063% of 320,000 active; active means well fitted activation curve with a large enough effect; inconclusive means small, poorly fitted or top-dose-only effect; inactive means no such curve, though single readings can be large or run the other way; further: potency means the concentration at half of the fitted maximal effect; % of control where 0% means no effect; nearly all actives have a fitted effect of over 45% in size
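H1299 (p53-null), stable ts p53-A138V + BP100-Luc; 1000 cells/well, Opti-MEM/10% FBS; cpd 4 pt, 1:5; 24 h, 37 deg C, 5% CO2; detection reagent 10 min RT; luminescence.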
ClpP mod – qHTS Assay for Activators of ClpP. ATP-dependent Clp protease proteolytic subunit (Bacillus subtilis (strain 168)), P80244. purified B. subtilis ClpP, FRET peptide cleavage, 20 min. Potency, µM (highest dose often 57.5 µM), without a hit: top-dose activity change, negative = active. 1.9% of 340,000 active. AID 651965, 2013; active means well fitted falling curve with a large enough effect; inconclusive means small, poorly fitted or top-dose-only effect; inactive means no such curve, though single readings can be large or run the other way; further: potency means the concentration at half of the fitted maximal effect; the source files actives as falling curves though it sought activators and does not explain the sign; nearly all actives have a fitted effect of over 65% in size
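Buffer: 100 mM Tris/HCl pH8, 100 mM KCl, 0.05% low protease BSA, 2.5% glycerol, 0.01% Tween-20. ClpP 10 microg/mL final; 20 min RT; delta FRET normalized to ADEP and DMSO controls.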
* marks the source's active call; other numbers are inactive results; ? = inconclusive; / = no result shown; [ ] = another dose, or the depositor's remark. Many of the other results were omitted from the sample, so hits are more common in it than they were.

SMILES	Menin-MLL FL inh	CXXC DNA block	Menin-MLL TR inh	p53 reactivator	ClpP mod
CC(=O)Nc1ccc2ccc3cccc4ccc1c2c34	1	5%	8%	-2%	14µM*
N[C@H](Cc1ccc(O)c(O)c1)C(=O)O	2	-14%	?	/	/
CC(=O)c1c(O)c(C)c(-c2ccccc2)n(-c2ccccc2)c1=O	4	-1%	?	-7%	22µM*
COc1ccc(/C=C/C(=O)Nc2nc(C)cc(C)n2)cc1OC	2	1%	?	5%	35µM*
COCCC(=O)N1CCC(Oc2ccc(C(=O)N(C)CCCC3CCCC3)cc2)CC1	6	?	-13%	?	-2%
COC(=O)C1=C[C@@H](C(=O)OC)[C@@H]2C3=C(C(=O)[C@@]2(CC(C)C)NC(=O)c2ccccc2)[C@H](C)n2c(=O)n(-c4ccccc4)c(=O)n2[C@@H]3C1	16	/	6%	/	/
CO[C@H]1C[C@@H]2CC[C@@H](C)[C@@](O)(O2)C(=O)C(=O)N2CCCC[C@H]2C(=O)O[C@H]([C@H](C)C[C@@H]2CC[C@@H](OCCO)[C@H](OC)C2)CC(=O)[C@H](C)/C=C(\C)[C@@H](O)[C@@H](OC)C(=O)[C@H](C)C[C@H](C)/C=C/C=C/C=C/1C	1	4%	-9%	/	/
O=C1c2ccccc2NC(c2ccncc2)N1c1ccccn1 (stereo not given)	6	4%	5%	1%	28µM*
OCCOCCNc1ncnc2sc(-c3ccccc3)cc12	3	14%	0%	-6%	32µM*
COCCn1c(-c2ccc(SC)cc2)nc2c1c(=O)[nH]c(=O)n2CC(C)C	1	11%	?	-3%	/
O=C(CC1C(=O)NCCN1C(=O)c1ccc(Cl)cc1)Nc1ccc(F)cc1 (stereo not given)	/	7%	/	4%	32µM*
CC(=O)NC1=C(C#N)CCC1	/	/	/	/	-1%
CCCN(CC(=O)Nc1ccc(F)c(F)c1F)C(=O)c1cc([N+](=O)[O-])ccc1N1CCOCC1	/	/	/	3%	22µM*
CN1CCN(c2ccnc(N(C)CCCCCCN)n2)CC1	/	/	/	/	5%
C[C@H]1Cc2c(-c3ccccc3)nc3c(c2CO1)CN(S(=O)(=O)c1ccc2c(c1)OCCN2C)CC3	1[11.7 µM]	/	-2%[11.7 µM]	/	/
CCCCn1c(=O)c(-c2ccccc2)c(O)c2ccccc21	0	-3%	-10%	0%	-26%
CCOC(=O)c1nn(-c2ccc3c(c2)OCCO3)cc1O	1	8%	-3%	-4%	/
O=C(C[n+]1cccc(Br)c1)c1ccc2c(c1)CCCC2	/	/	/	/	0%
O=C(Cc1cccc(F)c1)NO	/	/	/	/	0%
C/C(=N\NC(N)=O)c1c(F)cccc1F	1	3%	/	-3%	32µM*
Cn1c2ccccc2n2c(=O)c(Cl)c(-c3ccccc3)c(C#N)c12	3	15%	2%	3%	28µM*
O=P(Cc1ccccc1)(Cc1ccccc1)c1ccccc1	/	/	/	/	32µM*
COC(=O)c1c(NC(=O)Cn2cc([N+](=O)[O-])cn2)sc2c1CCC2	-1	12%	0%	1%	13µM*
CCCS(=O)(=O)c1ncc(Cl)c(C(=O)N(Cc2ccccc2)Cc2ccco2)n1	/	/	/	/	2%
CC1=CC2=C(OC1N(C)C)c1cccc3cccc(c13)C2=O (stereo not given)	?	-7%	28µM*	-2%	-1%
Cc1ccc(C)c2c(C)ccnc12	/	/	/	/	5%
